Test results published in ChEMBL document CHEMBL3988442, “University of Dundee, Small-Polar-MMV Screening Library” (2021).
For some assays here: Measured potencies and affinities stand elsewhere.

Experiments:
[1] = target: T1, Methionyl-tRNA synthetase, putative (Leishmania donovani (strain BPK282A1)) (UniProt E9BF75); test: Leishmania donovani Methionine tRNA synthetase (LdMetRS):v7. Dose response assay; assay type: functional; design: conc 80 nM, time 150 minutes
T1 sequence (whole entry): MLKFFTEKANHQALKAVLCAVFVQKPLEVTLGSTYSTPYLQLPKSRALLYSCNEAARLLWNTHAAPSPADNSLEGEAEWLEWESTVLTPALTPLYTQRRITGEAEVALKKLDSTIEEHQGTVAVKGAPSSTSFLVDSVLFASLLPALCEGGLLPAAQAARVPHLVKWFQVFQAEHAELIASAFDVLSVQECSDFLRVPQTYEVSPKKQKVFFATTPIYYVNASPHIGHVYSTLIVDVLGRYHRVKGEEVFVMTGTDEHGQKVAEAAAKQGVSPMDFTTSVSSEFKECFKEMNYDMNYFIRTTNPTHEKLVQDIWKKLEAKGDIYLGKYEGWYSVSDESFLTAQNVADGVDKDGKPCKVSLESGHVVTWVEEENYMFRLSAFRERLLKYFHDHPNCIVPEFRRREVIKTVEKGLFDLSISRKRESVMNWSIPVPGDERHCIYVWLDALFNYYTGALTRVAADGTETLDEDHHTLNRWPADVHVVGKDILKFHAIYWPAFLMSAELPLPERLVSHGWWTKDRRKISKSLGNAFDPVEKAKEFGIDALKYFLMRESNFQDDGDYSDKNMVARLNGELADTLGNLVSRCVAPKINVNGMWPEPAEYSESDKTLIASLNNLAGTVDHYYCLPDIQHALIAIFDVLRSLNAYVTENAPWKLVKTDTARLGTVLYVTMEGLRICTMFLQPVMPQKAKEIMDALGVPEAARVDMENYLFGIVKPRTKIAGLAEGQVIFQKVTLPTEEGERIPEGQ

[2] = target: Protein translocase subunit SecA (Escherichia coli (strain K12)) (UniProt P10408); test: Assay to Identify E. coli SecA ATPase Inhibitors; assay type: functional; design: scale not given: direction of the effect not stated beside the values; conditions: 30 µM
Sequence of Protein translocase subunit SecA (Escherichia coli (strain K12)) (P10408 whole entry): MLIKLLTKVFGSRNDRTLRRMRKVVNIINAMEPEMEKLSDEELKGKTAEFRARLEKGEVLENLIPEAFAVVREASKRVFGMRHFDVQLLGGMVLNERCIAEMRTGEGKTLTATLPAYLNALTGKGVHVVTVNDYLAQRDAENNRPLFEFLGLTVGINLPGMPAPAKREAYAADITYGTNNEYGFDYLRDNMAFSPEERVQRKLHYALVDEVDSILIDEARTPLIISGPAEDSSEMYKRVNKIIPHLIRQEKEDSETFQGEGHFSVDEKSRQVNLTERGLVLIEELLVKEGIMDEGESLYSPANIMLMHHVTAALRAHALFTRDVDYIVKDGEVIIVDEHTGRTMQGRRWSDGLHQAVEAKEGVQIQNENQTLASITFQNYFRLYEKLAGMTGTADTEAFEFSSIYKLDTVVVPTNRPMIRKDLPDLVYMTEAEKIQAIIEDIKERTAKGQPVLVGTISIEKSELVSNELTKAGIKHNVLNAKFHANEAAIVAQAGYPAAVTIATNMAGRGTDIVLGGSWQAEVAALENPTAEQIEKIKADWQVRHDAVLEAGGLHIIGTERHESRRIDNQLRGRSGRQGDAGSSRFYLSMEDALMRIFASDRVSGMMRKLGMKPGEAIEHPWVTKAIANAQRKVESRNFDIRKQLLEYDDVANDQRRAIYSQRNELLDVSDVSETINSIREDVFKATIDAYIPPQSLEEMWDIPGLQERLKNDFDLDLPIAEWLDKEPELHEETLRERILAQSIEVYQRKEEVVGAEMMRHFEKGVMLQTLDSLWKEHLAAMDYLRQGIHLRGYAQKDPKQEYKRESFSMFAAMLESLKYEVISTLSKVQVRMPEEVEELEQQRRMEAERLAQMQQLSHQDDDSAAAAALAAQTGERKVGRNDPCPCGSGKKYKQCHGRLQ

[3] = target: T2, Ubiquitin-activating enzyme e1, putative (Leishmania donovani (strain BPK282A1)) (UniProt E9BSI1); test: Leishmania donovani Ubiquitin Activating Enzyme (LdE1); assay type: functional; design: scale not given: direction of the effect not stated beside the values; conditions: 30 µM
T2 sequence (whole entry): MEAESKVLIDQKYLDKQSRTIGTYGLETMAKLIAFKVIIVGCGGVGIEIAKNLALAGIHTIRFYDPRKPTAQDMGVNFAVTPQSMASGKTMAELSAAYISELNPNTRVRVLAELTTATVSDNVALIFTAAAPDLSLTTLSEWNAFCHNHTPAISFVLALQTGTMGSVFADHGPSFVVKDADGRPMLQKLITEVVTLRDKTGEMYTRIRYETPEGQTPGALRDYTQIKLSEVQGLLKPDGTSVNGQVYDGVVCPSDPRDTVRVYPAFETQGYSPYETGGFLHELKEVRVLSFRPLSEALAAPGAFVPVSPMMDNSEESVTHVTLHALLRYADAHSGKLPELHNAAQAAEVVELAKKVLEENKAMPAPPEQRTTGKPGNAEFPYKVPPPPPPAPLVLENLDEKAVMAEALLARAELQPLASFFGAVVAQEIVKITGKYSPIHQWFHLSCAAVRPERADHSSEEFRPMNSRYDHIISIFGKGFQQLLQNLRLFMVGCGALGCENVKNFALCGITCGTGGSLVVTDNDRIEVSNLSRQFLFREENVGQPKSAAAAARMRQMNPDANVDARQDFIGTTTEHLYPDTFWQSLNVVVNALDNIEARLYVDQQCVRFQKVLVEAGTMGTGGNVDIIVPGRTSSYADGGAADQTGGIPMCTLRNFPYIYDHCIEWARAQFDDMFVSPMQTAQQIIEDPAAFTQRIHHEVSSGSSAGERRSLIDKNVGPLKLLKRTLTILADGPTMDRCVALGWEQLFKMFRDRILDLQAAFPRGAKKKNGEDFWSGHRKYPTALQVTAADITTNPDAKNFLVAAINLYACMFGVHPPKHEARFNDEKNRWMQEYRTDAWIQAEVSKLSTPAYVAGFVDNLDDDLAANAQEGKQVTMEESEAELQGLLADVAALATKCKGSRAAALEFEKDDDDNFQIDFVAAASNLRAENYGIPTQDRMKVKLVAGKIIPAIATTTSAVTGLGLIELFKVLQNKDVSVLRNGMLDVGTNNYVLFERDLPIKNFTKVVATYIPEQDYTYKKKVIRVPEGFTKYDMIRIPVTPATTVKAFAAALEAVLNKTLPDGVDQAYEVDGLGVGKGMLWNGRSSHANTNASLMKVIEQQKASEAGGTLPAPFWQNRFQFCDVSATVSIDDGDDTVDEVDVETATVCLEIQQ

[4] = target: AMP-activated protein kinase, AMPK (Homo sapiens) (UniProt P54646+O43741+P54619+Q9UGJ0+Q9Y478+Q13131+Q9UGI9); test: AMP-dependent Kinase enzyme assay. An in vitro enzyme assay that detects ADP turnover that is directly proportional to AMPK activity. This uses naive AMPK that is activated during the assay with MK-8722; assay type: functional; design: scale not given: direction of the effect not stated beside the values; conditions: 30 µM
[5] = target: Sialic acid-binding Ig-like lectin 9 (Homo sapiens) (UniProt Q9Y336); test: Hs-Siglec9 ALPHAscreen SOP 20170721; design: scale not given: direction of the effect not stated beside the values; conditions: 10 µM
Sequence of Sialic acid-binding Ig-like lectin 9 (Homo sapiens) (Q9Y336 whole entry): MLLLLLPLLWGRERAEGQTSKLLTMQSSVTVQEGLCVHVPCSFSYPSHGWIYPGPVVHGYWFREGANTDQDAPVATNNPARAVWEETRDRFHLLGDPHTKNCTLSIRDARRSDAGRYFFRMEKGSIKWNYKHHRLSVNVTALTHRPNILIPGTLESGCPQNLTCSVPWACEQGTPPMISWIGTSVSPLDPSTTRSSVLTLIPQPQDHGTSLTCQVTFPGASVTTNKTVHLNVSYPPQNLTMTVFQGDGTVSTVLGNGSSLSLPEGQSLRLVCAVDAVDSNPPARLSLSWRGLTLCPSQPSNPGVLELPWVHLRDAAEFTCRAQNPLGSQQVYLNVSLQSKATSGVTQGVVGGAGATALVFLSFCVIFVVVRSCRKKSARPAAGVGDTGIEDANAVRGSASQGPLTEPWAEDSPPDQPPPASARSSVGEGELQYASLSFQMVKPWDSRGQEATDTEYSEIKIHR

Trypanosoma cruzi = test: Trypanosoma cruzi phosphomannomutase and mannose-1-phosphate guanylyltransferase assay; assay type: functional; design: scale not given: direction of the effect not stated beside the values; conditions: 10 µM
[6] = target: T3, Arginase-2, mitochondrial (Homo sapiens) (UniProt P78540); test: in vitro enzyme assay to detect the production of urea directly proportional to the activity of Arginase II; assay type: functional; design: scale not given: in the data most compounds retested in dose-response had high values; conditions: 33.3 µM
T3 sequence (whole entry): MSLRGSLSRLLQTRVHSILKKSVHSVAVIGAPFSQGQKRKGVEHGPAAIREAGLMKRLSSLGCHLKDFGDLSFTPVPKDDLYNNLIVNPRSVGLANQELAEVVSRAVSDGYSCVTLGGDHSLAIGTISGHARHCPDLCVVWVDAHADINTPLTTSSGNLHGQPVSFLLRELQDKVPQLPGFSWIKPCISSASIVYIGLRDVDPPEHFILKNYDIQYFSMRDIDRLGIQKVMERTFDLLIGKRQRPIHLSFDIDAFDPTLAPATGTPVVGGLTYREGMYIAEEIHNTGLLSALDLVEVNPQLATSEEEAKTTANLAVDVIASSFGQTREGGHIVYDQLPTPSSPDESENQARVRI

[7] = target: T4, Proteasome subunit beta (Trypanosoma cruzi) (UniProt O96673); test: Trypanosoma cruzi proteasome chymotrypsin-like activity (TcProtChymo) assay.; assay type: functional; design: scale not given: in the data most compounds retested in dose-response had high values; conditions: 9.37 µM
T4 sequence (whole entry): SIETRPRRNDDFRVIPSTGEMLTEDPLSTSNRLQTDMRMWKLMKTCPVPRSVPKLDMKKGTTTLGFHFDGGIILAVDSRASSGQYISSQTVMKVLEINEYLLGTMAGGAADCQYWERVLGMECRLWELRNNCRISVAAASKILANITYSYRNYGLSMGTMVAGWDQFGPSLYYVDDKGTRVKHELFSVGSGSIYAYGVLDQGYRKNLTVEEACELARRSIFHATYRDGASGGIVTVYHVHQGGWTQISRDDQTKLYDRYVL

Homo sapiens = species: Homo sapiens; test: To identify inhibition of the IFN signalling (Jak-Stat) pathway via expression of an eGFP reporter gene under the control of an IFN-stimulated response element (ISRE) containing MxA promoter.; assay type: functional; design: scale not given: direction of the effect not stated beside the values; conditions: 30 µM
[8] = target: T5, Tyrosyl-tRNA synthetase, putative (Trypanosoma cruzi (strain CL Brener)) (UniProt Q4DSP6); test: Trypanosoma cruzi tyrosyl tRNA synthetase (TcYRS) _High Tyrosine SOP; assay type: functional; design: scale not given: in the data most compounds retested in dose-response had high values; conditions: 30 µM
T5 sequence (whole entry): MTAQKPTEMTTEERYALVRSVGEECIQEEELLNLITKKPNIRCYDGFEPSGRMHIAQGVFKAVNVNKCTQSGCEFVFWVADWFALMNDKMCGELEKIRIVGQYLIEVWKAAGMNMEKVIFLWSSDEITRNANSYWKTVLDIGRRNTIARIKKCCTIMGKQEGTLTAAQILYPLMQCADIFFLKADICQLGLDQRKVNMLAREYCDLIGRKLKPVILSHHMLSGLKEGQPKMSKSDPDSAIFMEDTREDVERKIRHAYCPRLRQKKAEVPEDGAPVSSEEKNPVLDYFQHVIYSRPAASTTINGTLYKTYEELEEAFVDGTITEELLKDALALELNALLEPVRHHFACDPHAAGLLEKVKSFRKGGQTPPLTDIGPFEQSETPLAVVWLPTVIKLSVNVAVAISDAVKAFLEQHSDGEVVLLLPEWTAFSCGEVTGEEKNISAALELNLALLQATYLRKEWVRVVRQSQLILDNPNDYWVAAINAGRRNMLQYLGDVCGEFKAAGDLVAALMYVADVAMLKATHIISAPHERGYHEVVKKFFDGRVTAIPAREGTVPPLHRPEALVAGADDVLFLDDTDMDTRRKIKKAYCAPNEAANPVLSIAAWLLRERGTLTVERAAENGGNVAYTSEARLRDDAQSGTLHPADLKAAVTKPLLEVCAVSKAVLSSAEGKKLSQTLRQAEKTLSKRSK

[9] = target: T5, Tyrosyl-tRNA synthetase, putative (Trypanosoma cruzi (strain CL Brener)); test: Trypanosoma cruzi tyrosyl tRNA synthetase (TcYRS) SOP; assay type: functional; design: scale not given: direction of the effect not stated beside the values; conditions: 30 µM
[10] = target: Chromo domain-containing protein 1 (Saccharomyces cerevisiae (strain ATCC 204508 / S288c) (Baker's yeast)) (UniProt P32657); test: ScCHD-1 Enzyme Inhibition Assay; assay type: functional; design: scale not given: in the data most compounds retested in dose-response had high values; conditions: 30 µM
Sequence of Chromo domain-containing protein 1 (Saccharomyces cerevisiae (strain ATCC 204508 / S288c) (Baker's yeast)) (P32657 whole entry, the tested form may be a part): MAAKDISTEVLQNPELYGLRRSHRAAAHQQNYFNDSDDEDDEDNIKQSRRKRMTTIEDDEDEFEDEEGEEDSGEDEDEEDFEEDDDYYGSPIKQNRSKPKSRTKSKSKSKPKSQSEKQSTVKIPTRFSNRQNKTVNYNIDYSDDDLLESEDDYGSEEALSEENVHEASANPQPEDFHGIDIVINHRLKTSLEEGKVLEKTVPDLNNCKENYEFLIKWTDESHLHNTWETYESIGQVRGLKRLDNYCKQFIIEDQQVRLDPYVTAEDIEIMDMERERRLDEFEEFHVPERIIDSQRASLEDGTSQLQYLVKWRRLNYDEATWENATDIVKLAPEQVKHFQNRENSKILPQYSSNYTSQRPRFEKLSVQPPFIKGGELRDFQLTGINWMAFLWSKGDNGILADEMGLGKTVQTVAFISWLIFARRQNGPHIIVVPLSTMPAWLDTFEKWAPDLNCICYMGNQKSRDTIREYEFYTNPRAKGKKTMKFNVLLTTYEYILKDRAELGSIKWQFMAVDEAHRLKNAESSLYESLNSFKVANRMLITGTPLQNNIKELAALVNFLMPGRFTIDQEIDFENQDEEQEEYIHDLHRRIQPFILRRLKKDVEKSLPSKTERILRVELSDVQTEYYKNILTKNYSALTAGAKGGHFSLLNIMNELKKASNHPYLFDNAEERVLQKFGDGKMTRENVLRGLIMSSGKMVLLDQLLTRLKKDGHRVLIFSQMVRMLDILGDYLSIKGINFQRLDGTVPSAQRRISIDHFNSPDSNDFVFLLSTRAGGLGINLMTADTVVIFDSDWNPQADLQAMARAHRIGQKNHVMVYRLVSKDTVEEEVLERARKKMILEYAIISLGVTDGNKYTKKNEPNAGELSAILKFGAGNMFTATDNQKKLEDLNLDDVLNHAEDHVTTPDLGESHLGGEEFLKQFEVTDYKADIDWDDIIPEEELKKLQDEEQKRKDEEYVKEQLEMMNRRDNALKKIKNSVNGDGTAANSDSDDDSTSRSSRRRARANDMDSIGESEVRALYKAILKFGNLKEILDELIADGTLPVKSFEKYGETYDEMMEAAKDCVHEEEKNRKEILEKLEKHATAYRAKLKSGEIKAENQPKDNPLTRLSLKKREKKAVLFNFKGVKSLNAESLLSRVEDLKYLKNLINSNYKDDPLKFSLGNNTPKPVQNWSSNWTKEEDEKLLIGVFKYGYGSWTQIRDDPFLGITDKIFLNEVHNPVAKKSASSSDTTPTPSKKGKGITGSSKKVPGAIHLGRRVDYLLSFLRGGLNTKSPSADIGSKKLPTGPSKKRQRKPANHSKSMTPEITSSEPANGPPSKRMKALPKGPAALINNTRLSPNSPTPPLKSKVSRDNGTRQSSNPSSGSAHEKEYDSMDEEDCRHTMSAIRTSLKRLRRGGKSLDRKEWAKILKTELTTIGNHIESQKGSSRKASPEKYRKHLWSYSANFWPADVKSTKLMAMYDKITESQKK

| Structure (SMILES) | PXC50 ([1]; MAX_EFFECT 4.275534442) | PXC50 ([1]; MAX_EFFECT 11.79577465) | Percent Effect [2] [%] | Percent Effect [3] [%] | Percent Effect [4] [%] | Percent Effect [5] [%] | Percent Effect (Trypanosoma cruzi) [%] | Percent Effect [6] [%] | Percent Effect [7] [%] | Percent Effect (Homo sapiens) [%] | Percent Effect [8] [%] | Percent Effect [9] [%] | Percent Effect [10] [%] | PXC50 ([1]; BOTTOM 1.39525403, HILLSLOPE 1.863289847, MAX_EFFECT 51.97132616, TOP 100.0) | PXC50 ([1]; BOTTOM -10.14330359, HILLSLOPE 0.427510045, MAX_EFFECT 50.72463768, TOP 100.0) | PXC50 ([1]; MAX_EFFECT 28.8676236) | PXC50 ([1]; MAX_EFFECT 30.90211132) | PXC50 ([1]; MAX_EFFECT 48.51485149) |
| --- | --- | --- | --- | --- | --- | --- | --- | --- | --- | --- | --- | --- | --- | --- | --- | --- | --- | --- |
| Cn1cnnc1C1CCN(c2cncc(-n3cccn3)n2)CC1 | < 4 | < 4 | -2.06 | 8.11 | -2.17 | -0.628 | 0.781 | 2.92 | 13.8 | -3.56 | 5.94 | 8.54 | -8.65 | – | – | – | – | – |
| Cc1cc(C)c(CNC(=O)N2CCCC2c2cccn2C)c(=O)[nH]1 (centres undefined) | – | – | -1.81 | 8.86 | 3.05 | 2.38 | 2.97 | 3.66 | 10.6 | -3.9 | 13.5 | 27.9 | -14.4 | 4.01 | 4.22 | < 4 | < 4 | < 4 |
